Test results as given in PubChem BioAssay (NCATS).
Inconclusive results are not listed. Values without a mark were called inactive. Calls of active or inactive are those of the source. Calls come from the whole dose curve; as a rule, active = well fitted inhibition curve with a large enough effect; inconclusive = small, poorly fitted or top-dose-only effect; inactive = flat fitted curve, though single readings scatter.

Target: Voltage-gated inwardly rectifying potassium channel KCNH2 (Homo sapiens) (UniProt Q12809)
Sequence (Q12809 whole entry, looked up): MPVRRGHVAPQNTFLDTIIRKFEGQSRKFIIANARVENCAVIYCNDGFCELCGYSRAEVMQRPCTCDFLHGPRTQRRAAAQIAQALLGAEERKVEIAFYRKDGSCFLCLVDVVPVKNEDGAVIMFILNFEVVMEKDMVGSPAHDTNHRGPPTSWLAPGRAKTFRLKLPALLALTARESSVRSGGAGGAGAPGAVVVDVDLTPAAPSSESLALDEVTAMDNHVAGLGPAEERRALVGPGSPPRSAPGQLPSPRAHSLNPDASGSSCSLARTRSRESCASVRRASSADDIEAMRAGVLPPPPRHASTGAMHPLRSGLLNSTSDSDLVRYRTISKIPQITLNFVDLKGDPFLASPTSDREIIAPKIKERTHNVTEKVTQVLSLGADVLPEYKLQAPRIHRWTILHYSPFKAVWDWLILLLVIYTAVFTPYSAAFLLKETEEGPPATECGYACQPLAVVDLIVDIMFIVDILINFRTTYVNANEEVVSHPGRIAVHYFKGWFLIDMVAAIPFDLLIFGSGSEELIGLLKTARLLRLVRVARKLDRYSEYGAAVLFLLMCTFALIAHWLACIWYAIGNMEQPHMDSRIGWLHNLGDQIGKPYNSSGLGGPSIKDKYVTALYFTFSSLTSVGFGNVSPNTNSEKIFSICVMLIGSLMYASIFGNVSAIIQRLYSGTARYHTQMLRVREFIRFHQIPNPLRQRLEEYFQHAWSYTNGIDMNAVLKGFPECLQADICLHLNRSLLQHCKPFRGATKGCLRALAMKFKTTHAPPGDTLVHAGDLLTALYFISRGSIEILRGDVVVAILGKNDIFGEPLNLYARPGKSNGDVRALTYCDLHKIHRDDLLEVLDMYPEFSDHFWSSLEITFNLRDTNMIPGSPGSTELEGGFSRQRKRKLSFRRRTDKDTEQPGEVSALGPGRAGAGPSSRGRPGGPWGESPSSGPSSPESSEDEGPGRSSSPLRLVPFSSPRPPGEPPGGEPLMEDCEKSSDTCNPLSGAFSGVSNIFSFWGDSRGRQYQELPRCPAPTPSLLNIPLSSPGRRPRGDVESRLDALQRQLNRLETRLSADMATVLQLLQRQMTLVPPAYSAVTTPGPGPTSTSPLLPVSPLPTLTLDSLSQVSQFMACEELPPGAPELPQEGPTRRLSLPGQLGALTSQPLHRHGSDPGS
Experiment: qHTS Assay for Small Molecule Inhibitors of the Human hERG Channel Activity (AID 588834);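 note: lower thallium flux fluorescence means stronger hERG block; nearly all actives have a fitted effect of over 50% in size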; for activity change, negative = inhibition: top concentration of the series differs between compounds
Conditions: U2OS BacMam hERG, FluxOR thallium flux fluorescence; series mostly up to 46.1 µM; activity change, negative = inhibition: at the top concentration
Outline: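 Thallium serves as surrogate for K+ influx through BacMam-delivered hERG in U2OS cells. Compounds are added for about 10 minutes after dye loading; stimulation buffer then starts flux, monitored kinetically on FDSS.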
% is set by controls: 0 for no effect and ±100 for the full control effect; potency is the fitted concentration of half-maximal effect.

Point of comparison: `CCOC(=O)[C@H](CCc1ccccc1)N[C@@H](C)C(=O)N1Cc2cc(OC)c(OC)cc2C[C@H]1C(=O)O`, “activity change, negative = inhibition” value 3.43%. Against it:
- O=C(O)C(S)C(S)C(=O)O (stereo unspecified) — lower, 2.84%
- CC[C@H](C)[C@H](N)C(=O)O — lower, -3.41%
- C/C=C1\[C@H]2C=C(C)C[C@]1(N)c1ccc(=O)[nH]c1C2 — lower, -15.6%
- CC(=O)N[C@@H](CC(C)C)C(=O)O — lower, -3.2%
- C[C@]1(Cn2ccnn2)[C@H](C(=O)O)N2C(=O)C[C@H]2S1(=O)=O — higher, 4.22%
- CC(C)=CCC[C@@](C)(O)[C@H]1CC=C(C)CC1 — lower, -10.1%
- C=CCN1C[C@H](C(=O)N(CCCN(C)C)C(=O)NCC)C[C@@H]2c3cccc4[nH]cc(c34)C[C@H]21 — lower, -15.1%
- COc1ccc(-c2cc(=O)c3c(O)cc(O[C@@H]4O[C@H](CO[C@@H]5O[C@@H](C)[C@H](O)[C@@H](O)[C@H]5O)[C@@H](O)[C@H](O)[C@H]4O)cc3o2)cc1O — lower, -14.7%
- CCCCCCCCCCOc1cc2c(=O)c(C(=O)OCC)c[nH]c2cc1OCC — higher, 12.5%
- COC(=O)N/N=C/c1c[n+]([O-])c2ccccc2[n+]1[O-] — lower, 2.23%

Point of comparison: `COc1ccccc1OCC(O)CO` (stereo unspecified), “activity change, negative = inhibition” value -11.1% [at 20.6 µM]. Against it:
- NS(=O)(=O)c1cc(C2(O)NC(=O)c3ccccc32)ccc1Cl (stereo unspecified) — lower, -24.1% [at 20.6 µM]
- C[N+]1(C)CCCC(OC(=O)C(O)(c2ccccc2)c2ccccc2)C1 (stereo unspecified) — higher, -0.0631% [at 20.6 µM]
- CCN[C@H]1CN(CCCOC)S(=O)(=O)c2sc(S(N)(=O)=O)cc21 — higher, -1.5% [at 20.6 µM]

In the case of `CC[C@]12CCCN3CCc4c(n(c5ccccc45)[C@@](O)(C(=O)OC)C1)[C@@H]32`, the Potency is reported as 398 nM (active).
